In PubChem BioAssay (NCATS):
Results filed as inconclusive are left out. Entries that show only a call come without a potency. Active and inactive are the calls of the source. Calls come from the whole dose curve; as a rule, active = well fitted inhibition curve with a large enough effect; inconclusive = small, poorly fitted or top-dose-only effect; inactive = no such curve, though single readings can be large or run the other way.

The molecules below were run against Retinaldehyde dehydrogenase 3 (Homo sapiens) (UniProt P47895) (assay: qHTS for Inhibitors of the Aldehyde Dehydrogenase Family (ALDH1A3) Primary screen (AID 2061315)). Settings: ALDH inhibition qHTS; series mostly up to 56 µM.

| Compound | Potency |
| --- | --- |
| CCCCc1ccc(-c2ccc(=O)n(CC(=O)NCCc3ccccc3)n2)cc1 | inactive |
| Cc1ccc(S(=O)(=O)Nc2ccc(Cl)cc2C(=O)Nc2nc(-c3ccccc3)cs2)cc1 | inactive |
| CC(=O)Nc1sc2c(c1-c1nc3ccccc3s1)CCCN(C(C)C)C2 | inactive |
| Fc1cc(Nc2nc(-c3ccncc3)nc3ccccc23)ccc1-c1cn[nH]c1 | inactive |
| NC(=O)C1CCN(c2nnc(-c3ccc(Br)cc3)s2)CC1 | inactive |
| C=C[C@H]1CN2CC[C@H]1C[C@@H]2C(O)c1ccnc2ccc(OC)cc12 (stereo not given in full) | inactive |
| Cc1ccc(NS(=O)(=O)c2ccc3c(c2)CCC(=O)N3)cc1Cl | inactive |
| O=C(CNC(=O)C1CCCCC1)OC(C(=O)c1ccccc1)c1ccccc1 (stereo not given) | inactive |
| CC1(C)CC(=O)C2=C(C1)NC(Nc1nc3ccccc3o1)=NC21CCCC1 | inactive |
| O=C1CCCC2=C1C(c1ncccc1C(F)(F)F)N=C(Nc1nc3ccccc3o1)N2 (stereo not given) | inactive |
| C=C1C(=O)O[C@@H]2[C@H]1CC[C@H](C)[C@]1(CCC(=O)O1)C2(C)O (stereo not given in full) | inactive |
| Oc1c(C(Nc2ccccn2)c2ccccc2)cc(Cl)c2cccnc12 (stereo not given) | inactive |
| Cc1ccc(NS(=O)(=O)c2cc3c(cc2Cl)CCC(=O)N3)cc1C | inactive |
| COc1cccc(N2C(=O)c3ccccc3C2=O)n1 | inactive |
| O=[S+]([O-])(c1cc2ccccc2o1)N1CCN([S+](=O)([O-])c2c(F)cccc2F)CC1 | inactive |
| CCNc1ncnc2ccc(-c3ccc4c(c3)OCO4)cc12 | inactive |
| CC[C@H](C)[C@H](NC(=O)[C@H]([C@@H](C)CC)N(C)C(C)=O)C(=O)N[C@H](C(=O)N[C@@H](CC(C)C)C(=O)[C@@]1(C)CO1)[C@@H](C)O | inactive |
| NC(=O)C1CCN(c2nc(-c3ccc(N)cc3)cs2)CC1 | inactive |
| Cn1nnnc1Sc1ncnc2scc(-c3cccc4c3sc3ccccc34)c12 | inactive |
| Cn1ncc(Cl)c1C1N=C(Nc2nc3ccccc3o2)NC2=C1C(=O)CCC2 (stereo not given) | inactive |

| Compound | Potency |
| --- | --- |
| COc1ccc(OC)c(C(=O)Nc2nc(-c3ccccc3)cs2)c1 | inactive |
| CCCn1c(-c2ccc(F)cc2)nc2c(NCCN3CCCC3)nc(C)nc21 | inactive |
| CN(C(=O)c1cn2c(-c3ccc(C(F)(F)F)cc3)cnc2cn1)c1ccc(C#N)cc1 | inactive |
| O=C1CCc2cc(S(=O)(=O)Nc3ccc4ccccc4c3)ccc2N1 | inactive |
| CCn1cnc2c(Nc3ccc(CCC(=O)N=C(N)N)cc3)nc(C#N)nc21 | inactive |
| FC(F)(F)c1cc(-c2ccc(CNc3nc(-c4ccccc4C(F)(F)F)nc4ccccc34)cc2)ccc1Cl | inactive |
| CCCN(Cc1cccs1)c1ncnc2ccc(-c3ccc4c(c3)OCO4)cc12 | inactive |
| CCCn1c(-c2ccc(F)cc2)nc2c(N3CCN(C)CC3)nc(C)nc21 | inactive |
| CC(C)(NC(=O)Nc1ccccc1Cl)C(=O)N1CCC(C(=O)O)CC1 | inactive |
| O=C(CSc1nc2ccc(S(=O)(=O)N3CCOCC3)cc2[nH]1)N1CCOCC1 | inactive |
| O=C1CCCC2=C1C1(CCCC1)N=C(Nc1nc3ccccc3n1Cc1ccccc1)N2 | inactive |
| O=C(CCc1ccccc1Br)NCCc1nc2ccccc2[nH]1 | inactive |
| O=C(Nc1ccc(F)c(C(F)(F)F)c1)Nc1cccc(-c2ccncc2)n1 | inactive |
| O=S1(=O)N=C(OCc2ccccc2)c2ccccc21 | inactive |
| O=C(Nc1cc(C(F)(F)F)ccc1Cl)C(O)Cc1ccccc1 (stereo not given) | inactive |
| CCOC(=O)c1ccc(-n2cnc3cc(C(=O)N4CCCCC4)ccc32)cc1 | inactive |
| O=c1ccc2ccc(OCCCCN3CCN(c4cccc5sccc45)CC3)cc2[nH]1 | inactive |
| COCCNc1nc(C)nc2c1nc(-c1ccccc1)n2CCN1CCCCC1 | inactive |
| CC(=O)Nc1sc2cnccc2c1-c1nc2ccccc2s1 | inactive |
| CCN(CC)c1ccc(NC(=O)CN(C)Cc2c(O)ccc3ccccc23)cc1 | inactive |
